Shown are actives, neighbours in structure and some others; about 3.9% of the full set was active somewhere.
BoNT-F LC inh = BoNT F light chain protease inhibition; Multiplex microsphere protease cleavage assay, flow cytometry; inhibition, % at 10 µM; 360,000 compounds, 0.22% hits; in the data active = inhibition above about 35%, passing the limit was not always enough; inconclusive = no clear call, values can overlap the other calls; note: plate controls were buffer without enzyme for full effect and enzyme alone for no effect
Anthrax LF inh2 = inhibitors of Bacillus anthracis lethal factor protease | multiplex microsphere protease cleavage assay, LF | AID 588501 | 360,000 compounds, 0.12% hits | inhibition, % at 10 µM | P15917; in the data active = inhibition above about 30%; inconclusive = no clear call, values can overlap the other calls; note: plate controls were buffer without enzyme for full effect and enzyme alone for no effect
Target sequence (P15917 whole entry, looked up): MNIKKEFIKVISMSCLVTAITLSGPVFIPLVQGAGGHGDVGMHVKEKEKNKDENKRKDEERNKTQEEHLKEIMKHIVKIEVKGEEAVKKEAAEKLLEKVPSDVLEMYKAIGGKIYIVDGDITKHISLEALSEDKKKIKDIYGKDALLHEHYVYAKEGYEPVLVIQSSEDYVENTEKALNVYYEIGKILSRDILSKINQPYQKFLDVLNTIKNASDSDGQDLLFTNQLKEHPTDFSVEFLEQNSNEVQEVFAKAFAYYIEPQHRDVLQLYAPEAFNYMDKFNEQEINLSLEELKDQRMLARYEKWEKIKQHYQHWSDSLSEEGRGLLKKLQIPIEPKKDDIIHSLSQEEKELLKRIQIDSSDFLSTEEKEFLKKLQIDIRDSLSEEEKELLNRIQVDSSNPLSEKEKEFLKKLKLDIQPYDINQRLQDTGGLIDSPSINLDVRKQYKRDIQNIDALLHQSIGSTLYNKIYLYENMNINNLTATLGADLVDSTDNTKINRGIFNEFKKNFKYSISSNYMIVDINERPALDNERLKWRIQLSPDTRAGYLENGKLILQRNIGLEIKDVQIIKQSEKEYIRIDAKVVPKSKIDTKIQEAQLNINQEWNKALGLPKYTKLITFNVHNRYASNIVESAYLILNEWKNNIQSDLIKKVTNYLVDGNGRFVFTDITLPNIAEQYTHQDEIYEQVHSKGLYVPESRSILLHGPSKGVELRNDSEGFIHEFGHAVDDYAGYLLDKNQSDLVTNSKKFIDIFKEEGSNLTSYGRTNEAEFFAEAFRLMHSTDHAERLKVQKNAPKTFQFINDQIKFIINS
CCHF vOTU inh-1 = CCHFV vOTU protease inhibition; 370,000 compounds, 0.55% hits; Pep-AMC fluorescence; AID 651958; inhibition, % at 11.5 µM; note: 0% = vehicle wells with enzyme and 100% = no enzyme wells
BoNT-A LC inh2 = BoNT A light chain protease inhibition. multiplex microsphere protease substrate cleavage, flow cytometry. inhibition, % at 10 µM. 360,000 compounds, 0.17% hits. AID 588499; in the data active = inhibition above about 30%; inconclusive = no clear call, values can overlap the other calls; note: plate controls were buffer without enzyme for full effect and enzyme alone for no effect
SARS 3CLpro inh = SARS-CoV 3CLpro protease inhibition | P0C6X7 | recombinant SARS-CoV 3CLpro, quenched FRET peptide cleavage | inhibition, % at 6 µM | 290,000 compounds, 0.14% hits | AID 1706; in the data active = inhibition above about 12%
Bead autofluor = counter-screen for toxin protease inhibitors: compound fluorescence | 360,000 compounds, 3.1% hits | AID 624483 | fluorescence intensity (test concentration not listed) | compound autofluorescence counterscreen, microsphere flow cytometry; hits give high values; in the data active = fluorescence intensity above about 16000; inconclusive = no clear call, values can overlap the other calls
CCHF vOTU inh-2 = CCHFV vOTU protease inhibition, confirmation. shares compounds with CCHF vOTU inh-1. Recombinant CCHFV vOTU, Pep-AMC fluorescence. inhibition, % at 11.5 µM. 1,900 compounds, 17% hits
* = called active by the depositor. Cut-off read from the data, not from the text of the source, unless noted: active = inhibition above about 30%; inactive = the rest.

What do the screens show for `NC(=O)c1ccc(NC(=O)COC(=O)c2ccccc2SCC(=O)N2CCCC2)cc1`?
BoNT-F LC inh: 10; Anthrax LF inh2: 0; CCHF vOTU inh-1: 33*; BoNT-A LC inh2: 0; Bead autofluor: 2846; CCHF vOTU inh-2: -6

What do the screens show for `Cn1nc(C(=O)NNc2c(F)c(F)cc(F)c2F)c2ccccc2c1=O`?
BoNT-F LC inh: 0; Anthrax LF inh2: 2; CCHF vOTU inh-1: 2; BoNT-A LC inh2: 1; SARS 3CLpro inh: -1; Bead autofluor: 4339

Results for CCOc1ccccc1N1CCN(CC(=O)Nc2ccccc2C(=O)NC2CC2)CC1 ?
BoNT-F LC inh: 8; Anthrax LF inh2: 1; CCHF vOTU inh-1: -3; BoNT-A LC inh2: 2; Bead autofluor: 2804

How did CCOC(=O)C1CCN(C2=C(NS(=O)(=O)c3ccc(Br)cc3)C(=O)c3ccccc3C2=O)CC1 do in these assays?
BoNT-F LC inh: 2; Anthrax LF inh2: -2; CCHF vOTU inh-1: 45*; BoNT-A LC inh2: 0; SARS 3CLpro inh: -2; Bead autofluor: 5084; CCHF vOTU inh-2: 19

What do the screens show for `O=C(O)COc1ccccc1/C=N/Nc1ccc(S(=O)(=O)Nc2ccc(Cl)cc2)cc1[N+](=O)[O-]`?
BoNT-F LC inh: 0; Anthrax LF inh2: 0; CCHF vOTU inh-1: 37*; BoNT-A LC inh2: -1; SARS 3CLpro inh: 9; Bead autofluor: 3970; CCHF vOTU inh-2: 17

What do the screens show for `COc1cc(/C=C2/C(=O)NN(c3ccc(F)cc3)C2=O)cc(Cl)c1O`?
BoNT-F LC inh: 12; Anthrax LF inh2: -9; CCHF vOTU inh-1: 6; BoNT-A LC inh2: 1; SARS 3CLpro inh: 4; Bead autofluor: 4228

What do the screens show for `Oc1[nH]c2ccccc2c1N=Nc1ccccn1`?
BoNT-F LC inh: 6; Anthrax LF inh2: -5; CCHF vOTU inh-1: -4; BoNT-A LC inh2: 0; Bead autofluor: 3632

What do the screens show for `O=S(=O)(Nc1ccc(O)c2ccccc12)c1ccc(F)cc1`?
BoNT-F LC inh: -9; Anthrax LF inh2: -4; CCHF vOTU inh-1: 81*; BoNT-A LC inh2: -1; Bead autofluor: 5204; CCHF vOTU inh-2: 5

How did CC(C)(C)c1ccc(Cn2nnc3c(=O)[nH]c(C4CCCN(C(=O)Cc5cccs5)C4)nc32)cc1 (stereo not drawn) do in these assays?
BoNT-F LC inh: 0; Anthrax LF inh2: -3; CCHF vOTU inh-1: 31*; BoNT-A LC inh2: 1; SARS 3CLpro inh: 5; Bead autofluor: 8052; CCHF vOTU inh-2: 4

Results for O=C(COC(=O)c1ccc([N+](=O)[O-])o1)NC1CCCc2ccccc21 (stereo not drawn) ?
BoNT-F LC inh: -2; Anthrax LF inh2: -3; CCHF vOTU inh-1: 10; BoNT-A LC inh2: 0; Bead autofluor: 8852

Results for Cc1c(/C=N/NC(N)=O)c2ccccn2c1C(=O)c1ccncc1 ?
BoNT-F LC inh: -12; Anthrax LF inh2: -4; CCHF vOTU inh-1: 32*; BoNT-A LC inh2: 0; SARS 3CLpro inh: -5; Bead autofluor: 3105; CCHF vOTU inh-2: -3

Results for COc1ccccc1NC(=O)CSc1nnc(CC(=O)Nc2ccccc2C)n1C ?
BoNT-F LC inh: -10; Anthrax LF inh2: -4; CCHF vOTU inh-1: 3; BoNT-A LC inh2: 0; SARS 3CLpro inh: 2; Bead autofluor: 3838

What do the screens show for `CC(=O)Nc1ccc(Nc2nc3ccccc3nc2NS(=O)(=O)c2ccc(Cl)c([N+](=O)[O-])c2)cc1`?
BoNT-F LC inh: -9; Anthrax LF inh2: 1; CCHF vOTU inh-1: 32*; BoNT-A LC inh2: -1; Bead autofluor: 5211; CCHF vOTU inh-2: 15

Results for CCc1noc(C)c1C(=O)OCC(=O)Nc1ncc(Cl)cc1Cl ?
BoNT-F LC inh: 0; Anthrax LF inh2: -2; CCHF vOTU inh-1: -12; BoNT-A LC inh2: -3; SARS 3CLpro inh: 1; Bead autofluor: 5076

What do the screens show for `Cn1c(C(=O)Nc2ccc3c(c2)OCO3)cc2c(=O)n(C)c3ccccc3c21`?
BoNT-F LC inh: -4; Anthrax LF inh2: -3; CCHF vOTU inh-1: -5; BoNT-A LC inh2: 0; SARS 3CLpro inh: -1; Bead autofluor: 5868

How did COCCCNC(=O)c1ccc(-c2nc3ccccc3nc2-c2ccccc2)cc1 do in these assays?
BoNT-F LC inh: -1; Anthrax LF inh2: -5; CCHF vOTU inh-1: -9; BoNT-A LC inh2: -2; Bead autofluor: 6662

What do the screens show for `COc1ccc(C(=O)N2CCOC2CNC(=O)C(=O)NCCc2ccc(OC)c(OC)c2)cc1` (stereo not drawn)?
BoNT-F LC inh: -2; Anthrax LF inh2: -3; CCHF vOTU inh-1: -2; BoNT-A LC inh2: 1; SARS 3CLpro inh: -2; Bead autofluor: 4028

Results for O=C(C1CCCN1S(=O)(=O)c1ccccc1[N+](=O)[O-])N1CCN(c2ccccc2)CC1 (stereo not drawn) ?
CCHF vOTU inh-1: 5

Results for CN(CC#Cc1ccccc1)C(N)=NC(=O)/C=C/c1cccc(C(F)(F)F)c1 ?
CCHF vOTU inh-1: 12

What do the screens show for `O=C(O)c1cc(O)c2c(c1)[C@@H]([C@H]1c3cc(C(=O)O)cc(O)c3C(=O)c3c(O[C@@H]4O[C@H](CO)[C@@H](O)[C@H](O)[C@H]4O)cccc31)c1cccc(OC3O[C@H](CO)[C@@H](O)[C@H](O)[C@H]3O)c1C2=O` (stereo partly drawn)?
BoNT-F LC inh: 22; Anthrax LF inh2: -7; CCHF vOTU inh-1: 73*; BoNT-A LC inh2: -4; Bead autofluor: 4822; CCHF vOTU inh-2: 33*

What do the screens show for `OC(c1ccc(Cl)c(Cl)c1)c1ncc(-c2ccc(C(F)(F)F)cc2)[nH]1` (stereo not drawn)?
BoNT-F LC inh: -35; Anthrax LF inh2: -14; CCHF vOTU inh-1: 35*; BoNT-A LC inh2: -2; Bead autofluor: 3948; CCHF vOTU inh-2: -6

Results for COc1ccccc1-c1nc(C#N)c(N2CCc3ccccc3C2)o1 ?
BoNT-F LC inh: -13; Anthrax LF inh2: -6; CCHF vOTU inh-1: -57; BoNT-A LC inh2: 0; SARS 3CLpro inh: 1; Bead autofluor: 11156

What do the screens show for `Cc1ccc(NC2=C/C(=N/S(=O)(=O)c3cccs3)c3ccccc3C2=O)cc1`?
BoNT-F LC inh: -3; Anthrax LF inh2: -1; CCHF vOTU inh-1: 98*; BoNT-A LC inh2: 0; SARS 3CLpro inh: 0; Bead autofluor: 1979; CCHF vOTU inh-2: 99*

How did CCOC(=O)c1c(-c2ccccc2)[nH]c2ccc(O)cc12 do in these assays?
BoNT-F LC inh: 6; Anthrax LF inh2: -3; CCHF vOTU inh-1: 34*; BoNT-A LC inh2: 0; SARS 3CLpro inh: 1; Bead autofluor: 3724; CCHF vOTU inh-2: -17

What do the screens show for `O=C1C=C(Nc2cccc3cccnc23)c2ccccc2C1=O`?
BoNT-F LC inh: -10; Anthrax LF inh2: 3; CCHF vOTU inh-1: 38*; BoNT-A LC inh2: 4; SARS 3CLpro inh: 1; Bead autofluor: 3819; CCHF vOTU inh-2: 29

How did CC1(C)CC(=O)N(CC(=O)N2CCN(Cc3ccccc3)CC2)c2ccccc2S1(=O)=O do in these assays?
CCHF vOTU inh-1: -3

Results for Clc1ccc(-c2nnc(N3CCOCC3)o2)cc1 ?
CCHF vOTU inh-1: -5; SARS 3CLpro inh: 2

Compound activity (PubChem)
